# From PubChem BioAssay AID1159524 (National Center for Advancing Translational Sciences (NCATS), 2015)
# Screen size: about 410,000 compounds; about 5,100 (1.2%) were called active. About 8% were inconclusive and are not listed. The call rests on the fitted dose curve; tested in HEK293T cells. What follows is part of a selection rich in actives, with near analogues and random picks from the rest.
# Assay: High Throughput Screening for Foot and Mouth Disease Virus Antivirals; further: read-out not given here; nearly all actives have a fitted effect of over 45% in size
# Conditions: FMDV antiviral cell-based qHTS; series mostly up to 57.9 µM; activity change, negative = inhibition: at the top concentration
# On the % scale 0 is the no-effect control and ±100 the full control effect; potency means the concentration at half of the fitted maximal effect.
SMILES,"activity change, negative = inhibition",Potency
CCOC(=O)[C@]12Cc3cc(OC)ccc3[C@H]1N(C(C)C)C(=O)c1ccccc12,–,31.6 µM (active)
COc1ccc(OCCCn2c(C3CC(=O)N(c4ccc(F)cc4)C3)nc3ccccc32)cc1 (stereo unspecified),-10.8% (inactive),–
Cc1ccccc1NC(=O)Cn1c(=O)n(CCCCC(=O)NCc2ccccc2Cl)c(=O)c2ccccc21,-24.8% (inactive),–
Cc1ccc(-c2cc(C(=O)N/N=C/C=C/c3ccco3)c3ccccc3n2)cc1C,–,1.58 µM (active)
C=CCNC(=S)N/N=C/c1ccc(C)s1,1.06% (inactive),–
CCC(C)(C)NC(=O)CN(C(=O)C(=O)Nc1ccc2c(c1)OCCO2)C(C)(C)CC,12.4% (inactive),–
Cc1ccc2oc(C(=O)Nc3ccc(S(=O)(=O)N4CCCCCC4)cc3)cc(=O)c2c1,-6.89% (inactive),–
COc1ccc(C)cc1N1C(=O)[C@@H]2C[C@H]1CN2Cc1cccc(OC)c1O,-3.08% (inactive),–
COc1cccc(-n2c(=O)c3c(C)c(C(=O)N(C)C)sc3n(Cc3cccc(C)c3)c2=O)c1,-16.4% (inactive),–
CNc1ccc(-c2nc(-c3ccccc3C)no2)cc1[N+](=O)[O-],67.5% (inactive),–
CCOC(=O)/C(=C\c1ccc([N+](=O)[O-])cc1)C(=O)c1cc(C(C)=O)c(Nc2ccccc2)s1,–,15.8 µM (active)
O=c1c(CCc2ccccc2)nc2cnc(N3CCNCC3)nc2n1Cc1cccs1,-1.48% (inactive),–
CC1CCCCC1NC(=O)/C(C#N)=C/C=C/c1ccccc1[N+](=O)[O-] (stereo unspecified),–,28.2 µM (active)
CCOC(=O)C1CCCN(C(=O)c2ccc(-n3ccc4ccccc43)s2)C1 (stereo unspecified),-12.6% (inactive),–
CCNS(=O)(=O)c1ccc(CCC(=O)N2CCN(c3ccc(OC)cc3)CC2)cc1,-11.2% (inactive),–
CC1C(=O)N(Cc2ccccc2)c2ccccc2N1C(=O)c1ccccc1 (stereo unspecified),–,31.6 µM (active)
COc1ccc2c(c1)CCc1cnc(-n3ncc(C(=O)NCCN4CCOCC4)c3C)nc1-2,-7.65% (inactive),–
Cc1csc(-c2coc3cc(O[C@@H]4O[C@H](CO)[C@@H](O)[C@@H](O)[C@H]4O)ccc3c2=O)n1,16% (inactive),–
Cc1nc2ccc(NC(=O)c3cccc(S(=O)(=O)N4CCOCC4)c3)cc2s1,–,31.6 µM (active)
Cc1ccc(-c2nnc(SCc3ccccc3C)o2)cc1,66.9% (inactive),–
CCOC(=O)CCP(=O)(O)C(O)(c1ccccc1)c1ccccc1,-8.31% (inactive),–
COC(=O)c1c(OCc2ccc(F)cc2)cc(=O)n2c1CCN(Cc1ccc3cccnc3c1)CC2,-8.63% (inactive),–
CN1CCN2c3ccccc3Cc3ccccc3[C@@H]2C1,-8.38% (inactive),–
C=C1C([C@@]2(C)C(OC(C)=O)CC(=O)O[C@@](C)(COC(C)=O)C2CC(=O)OC)C(OC=O)C(OC(=O)C(O)C(C)CC)[C@]2(C)C(c3ccoc3)CC(=O)C12O (stereo partly specified),-18.7% (inactive),–
Cc1c(Cl)cccc1NC(=O)c1noc2c1CCCC2,34.7% (inactive),–
CNc1cc(-c2c(C)noc2C)ncn1,-0.693% (inactive),–
